Measured values: ChEMBL document CHEMBL1961873, “Compounds: GSK PKIS; Assays: Nanosyn kinase panel” (2012)

How the values were obtained:
[1] = molecular target: Serine/threonine-protein kinase MARK2 (Homo sapiens) (UniProt Q7KZI7); settings: at 1 µM
[2] = molecular target: PAS domain-containing serine/threonine-protein kinase (Homo sapiens) (UniProt Q96RG2); settings: at 0.1 µM
[3] = molecular target: PAS domain-containing serine/threonine-protein kinase (Homo sapiens) (UniProt Q96RG2); settings: at 1 µM
[4] = molecular target: Phosphorylase b kinase gamma catalytic chain, skeletal muscle/heart isoform (Homo sapiens) (UniProt Q16816); settings: at 0.1 µM
Sequence of Phosphorylase b kinase gamma catalytic chain, skeletal muscle/heart isoform (Homo sapiens) (Q16816 whole entry, looked up, canonical isoform): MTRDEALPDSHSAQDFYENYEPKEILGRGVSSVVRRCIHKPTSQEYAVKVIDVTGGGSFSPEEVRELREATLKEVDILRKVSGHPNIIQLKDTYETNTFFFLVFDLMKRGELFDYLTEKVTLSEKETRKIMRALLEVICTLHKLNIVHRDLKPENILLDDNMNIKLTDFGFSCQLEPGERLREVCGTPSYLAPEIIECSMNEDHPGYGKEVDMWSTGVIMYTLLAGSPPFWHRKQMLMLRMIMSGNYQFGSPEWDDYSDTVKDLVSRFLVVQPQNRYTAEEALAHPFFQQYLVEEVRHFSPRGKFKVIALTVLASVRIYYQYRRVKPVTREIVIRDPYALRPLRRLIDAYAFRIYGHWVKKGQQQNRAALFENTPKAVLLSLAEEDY

[5] = molecular target: Phosphorylase b kinase gamma catalytic chain, skeletal muscle/heart isoform (Homo sapiens) (UniProt Q16816); settings: at 1 µM
[6] = molecular target: T1, Phosphorylase b kinase gamma catalytic chain, liver/testis isoform (Homo sapiens) (UniProt P15735); settings: at 0.1 µM
T1 sequence (whole entry): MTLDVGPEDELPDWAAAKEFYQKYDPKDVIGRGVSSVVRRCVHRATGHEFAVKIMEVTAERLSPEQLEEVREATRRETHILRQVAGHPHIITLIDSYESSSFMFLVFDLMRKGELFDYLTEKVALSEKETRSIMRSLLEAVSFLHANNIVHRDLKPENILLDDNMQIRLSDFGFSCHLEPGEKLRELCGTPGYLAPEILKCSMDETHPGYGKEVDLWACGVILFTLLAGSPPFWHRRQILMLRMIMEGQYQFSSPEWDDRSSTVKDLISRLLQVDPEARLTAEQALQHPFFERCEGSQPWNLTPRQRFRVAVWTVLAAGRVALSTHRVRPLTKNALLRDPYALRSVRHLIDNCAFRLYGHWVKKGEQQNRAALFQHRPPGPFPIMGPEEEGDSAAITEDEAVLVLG

[7] = molecular target: T1, Phosphorylase b kinase gamma catalytic chain, liver/testis isoform (Homo sapiens); settings: at 1 µM
[8] = molecular target: Serine/threonine-protein kinase pim-1 (Homo sapiens) (UniProt P11309); settings: at 0.1 µM
Sequence of Serine/threonine-protein kinase pim-1 (Homo sapiens) (P11309 whole entry, looked up): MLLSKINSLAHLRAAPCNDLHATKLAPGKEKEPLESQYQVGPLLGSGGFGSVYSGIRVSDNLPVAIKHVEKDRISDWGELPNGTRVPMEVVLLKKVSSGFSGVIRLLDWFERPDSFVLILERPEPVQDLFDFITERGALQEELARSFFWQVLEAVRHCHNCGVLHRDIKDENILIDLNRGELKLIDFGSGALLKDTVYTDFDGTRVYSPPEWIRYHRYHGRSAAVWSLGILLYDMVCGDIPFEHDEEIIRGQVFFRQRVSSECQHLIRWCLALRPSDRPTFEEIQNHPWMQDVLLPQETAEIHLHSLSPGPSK

[9] = molecular target: Serine/threonine-protein kinase pim-1 (Homo sapiens) (UniProt P11309); settings: at 1 µM
[10] = molecular target: Serine/threonine-protein kinase pim-2 (Homo sapiens) (UniProt Q9P1W9); settings: at 0.1 µM
Sequence of Serine/threonine-protein kinase pim-2 (Homo sapiens) (Q9P1W9 whole entry, looked up): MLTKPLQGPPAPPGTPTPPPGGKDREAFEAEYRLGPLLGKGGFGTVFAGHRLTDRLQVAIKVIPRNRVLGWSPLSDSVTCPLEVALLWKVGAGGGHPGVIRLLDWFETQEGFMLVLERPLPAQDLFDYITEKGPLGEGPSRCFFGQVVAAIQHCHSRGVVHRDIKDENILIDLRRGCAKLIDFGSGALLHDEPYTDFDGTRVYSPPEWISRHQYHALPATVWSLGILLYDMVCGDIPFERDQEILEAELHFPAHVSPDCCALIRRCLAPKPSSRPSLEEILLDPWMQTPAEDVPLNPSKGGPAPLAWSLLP

[11] = molecular target: Serine/threonine-protein kinase pim-2 (Homo sapiens) (UniProt Q9P1W9); settings: at 1 µM
[12] = molecular target: Serine/threonine-protein kinase pim-3 (Homo sapiens) (UniProt Q86V86); settings: at 0.1 µM
[13] = molecular target: Serine/threonine-protein kinase pim-3 (Homo sapiens) (UniProt Q86V86); settings: at 1 µM
[14] = molecular target: T2, MAP kinase-activated protein kinase 5 (Homo sapiens) (UniProt Q8IW41); settings: at 0.1 µM
T2 sequence (whole entry): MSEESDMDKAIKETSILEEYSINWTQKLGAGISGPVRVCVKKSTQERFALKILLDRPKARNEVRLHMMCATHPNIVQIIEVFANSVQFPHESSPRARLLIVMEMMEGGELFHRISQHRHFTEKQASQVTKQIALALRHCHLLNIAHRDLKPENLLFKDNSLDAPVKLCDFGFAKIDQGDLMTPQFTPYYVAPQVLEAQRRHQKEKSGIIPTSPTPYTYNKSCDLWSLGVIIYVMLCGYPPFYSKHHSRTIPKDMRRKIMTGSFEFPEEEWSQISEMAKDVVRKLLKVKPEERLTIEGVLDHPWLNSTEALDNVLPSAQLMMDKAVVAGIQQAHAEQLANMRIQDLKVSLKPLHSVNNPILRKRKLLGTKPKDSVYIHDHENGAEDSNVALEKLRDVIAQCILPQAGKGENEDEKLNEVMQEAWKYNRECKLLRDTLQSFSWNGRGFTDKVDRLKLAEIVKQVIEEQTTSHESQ

[15] = molecular target: T2, MAP kinase-activated protein kinase 5 (Homo sapiens); settings: at 1 µM
[16] = molecular target: Serine/threonine-protein kinase SIK1 (Homo sapiens) (UniProt P57059); settings: at 0.1 µM
Sequence of Serine/threonine-protein kinase SIK1 (Homo sapiens) (P57059 whole entry): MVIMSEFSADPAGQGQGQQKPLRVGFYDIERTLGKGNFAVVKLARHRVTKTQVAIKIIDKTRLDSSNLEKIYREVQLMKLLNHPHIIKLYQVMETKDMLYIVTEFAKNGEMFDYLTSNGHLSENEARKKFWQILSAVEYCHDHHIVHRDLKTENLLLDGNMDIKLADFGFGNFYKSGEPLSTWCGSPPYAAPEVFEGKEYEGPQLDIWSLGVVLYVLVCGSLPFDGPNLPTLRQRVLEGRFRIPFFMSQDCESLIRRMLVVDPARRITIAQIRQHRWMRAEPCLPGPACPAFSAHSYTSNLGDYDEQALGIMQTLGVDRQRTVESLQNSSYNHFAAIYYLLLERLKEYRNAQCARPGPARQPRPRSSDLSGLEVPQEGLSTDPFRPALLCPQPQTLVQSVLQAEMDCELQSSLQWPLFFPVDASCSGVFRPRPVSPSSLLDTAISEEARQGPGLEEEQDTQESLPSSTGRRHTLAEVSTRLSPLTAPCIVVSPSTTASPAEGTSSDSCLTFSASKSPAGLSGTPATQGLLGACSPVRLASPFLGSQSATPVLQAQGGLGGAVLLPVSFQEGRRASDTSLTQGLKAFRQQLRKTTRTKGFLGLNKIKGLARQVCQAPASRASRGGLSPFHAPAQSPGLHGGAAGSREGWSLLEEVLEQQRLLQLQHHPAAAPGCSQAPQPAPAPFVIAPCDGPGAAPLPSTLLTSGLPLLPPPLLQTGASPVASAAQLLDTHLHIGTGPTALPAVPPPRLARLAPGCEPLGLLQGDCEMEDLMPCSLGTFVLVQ

[17] = molecular target: Serine/threonine-protein kinase SIK1 (Homo sapiens) (UniProt P57059); settings: at 1 µM
[18] = molecular target: Serine/threonine-protein kinase SIK2 (Homo sapiens) (UniProt Q9H0K1); settings: at 0.1 µM
[19] = molecular target: Serine/threonine-protein kinase SIK2 (Homo sapiens) (UniProt Q9H0K1); settings: at 1 µM
[20] = molecular target: T3, Serine/threonine-protein kinase TBK1 (Homo sapiens) (UniProt Q9UHD2); settings: at 0.1 µM;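 note: values are the mean TBK1 inhibition, taken from the GSK PKIS screening data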
T3 sequence (whole entry): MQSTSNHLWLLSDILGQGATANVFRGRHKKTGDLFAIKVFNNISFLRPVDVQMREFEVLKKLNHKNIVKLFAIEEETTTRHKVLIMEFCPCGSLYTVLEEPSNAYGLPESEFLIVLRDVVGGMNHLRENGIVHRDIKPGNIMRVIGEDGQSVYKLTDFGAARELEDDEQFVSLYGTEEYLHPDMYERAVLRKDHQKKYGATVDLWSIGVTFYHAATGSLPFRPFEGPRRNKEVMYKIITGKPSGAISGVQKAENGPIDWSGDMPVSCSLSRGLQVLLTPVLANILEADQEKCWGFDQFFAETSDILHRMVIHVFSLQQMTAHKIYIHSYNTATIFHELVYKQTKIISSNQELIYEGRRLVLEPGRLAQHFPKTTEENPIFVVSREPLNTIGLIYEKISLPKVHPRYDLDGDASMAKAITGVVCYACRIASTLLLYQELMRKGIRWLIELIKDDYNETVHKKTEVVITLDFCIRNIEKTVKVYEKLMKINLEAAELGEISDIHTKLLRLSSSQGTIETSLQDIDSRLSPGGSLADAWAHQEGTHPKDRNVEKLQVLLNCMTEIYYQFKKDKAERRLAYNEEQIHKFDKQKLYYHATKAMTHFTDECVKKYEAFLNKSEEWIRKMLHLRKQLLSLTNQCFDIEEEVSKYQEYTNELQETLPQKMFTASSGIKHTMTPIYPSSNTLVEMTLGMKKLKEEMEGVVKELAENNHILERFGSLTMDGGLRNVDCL

Sequence of PAS domain-containing serine/threonine-protein kinase (Homo sapiens) (Q96RG2 whole entry, the tested form may be a part, canonical isoform): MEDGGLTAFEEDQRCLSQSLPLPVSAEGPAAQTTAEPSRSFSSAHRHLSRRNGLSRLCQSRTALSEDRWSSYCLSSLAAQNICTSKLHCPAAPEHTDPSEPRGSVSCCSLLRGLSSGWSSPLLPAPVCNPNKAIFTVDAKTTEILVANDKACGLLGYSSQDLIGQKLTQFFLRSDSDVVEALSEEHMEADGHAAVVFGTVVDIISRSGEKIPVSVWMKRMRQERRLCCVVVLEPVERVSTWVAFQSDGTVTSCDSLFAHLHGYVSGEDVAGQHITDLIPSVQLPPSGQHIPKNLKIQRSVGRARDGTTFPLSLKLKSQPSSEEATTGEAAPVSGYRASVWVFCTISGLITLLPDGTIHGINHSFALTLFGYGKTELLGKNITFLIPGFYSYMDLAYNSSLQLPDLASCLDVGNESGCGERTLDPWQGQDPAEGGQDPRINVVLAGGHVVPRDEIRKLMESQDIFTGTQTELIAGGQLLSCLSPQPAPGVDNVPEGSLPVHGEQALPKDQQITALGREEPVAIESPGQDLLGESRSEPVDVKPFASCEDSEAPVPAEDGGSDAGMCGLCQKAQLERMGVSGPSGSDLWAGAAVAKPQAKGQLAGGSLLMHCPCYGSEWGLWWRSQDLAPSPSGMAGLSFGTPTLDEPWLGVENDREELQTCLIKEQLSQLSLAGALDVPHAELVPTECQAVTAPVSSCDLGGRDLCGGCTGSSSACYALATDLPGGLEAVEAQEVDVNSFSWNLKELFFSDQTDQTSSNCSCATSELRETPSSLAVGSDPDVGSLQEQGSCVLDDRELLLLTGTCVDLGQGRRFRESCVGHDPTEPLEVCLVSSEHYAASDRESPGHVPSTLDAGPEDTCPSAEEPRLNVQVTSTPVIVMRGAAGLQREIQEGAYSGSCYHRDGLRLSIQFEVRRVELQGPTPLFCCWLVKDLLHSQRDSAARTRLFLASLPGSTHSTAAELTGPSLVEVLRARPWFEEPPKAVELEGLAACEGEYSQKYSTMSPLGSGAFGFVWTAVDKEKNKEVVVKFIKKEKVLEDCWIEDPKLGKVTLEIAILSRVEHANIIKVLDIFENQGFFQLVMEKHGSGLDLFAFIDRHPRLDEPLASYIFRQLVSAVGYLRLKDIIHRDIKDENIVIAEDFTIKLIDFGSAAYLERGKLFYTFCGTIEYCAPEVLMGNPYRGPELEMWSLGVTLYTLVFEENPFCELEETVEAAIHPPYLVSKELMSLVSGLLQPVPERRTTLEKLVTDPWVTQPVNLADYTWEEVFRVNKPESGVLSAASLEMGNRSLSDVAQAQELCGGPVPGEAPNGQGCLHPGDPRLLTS
Sequence of Serine/threonine-protein kinase MARK2 (Homo sapiens) (Q7KZI7 whole entry, the tested form may be a part): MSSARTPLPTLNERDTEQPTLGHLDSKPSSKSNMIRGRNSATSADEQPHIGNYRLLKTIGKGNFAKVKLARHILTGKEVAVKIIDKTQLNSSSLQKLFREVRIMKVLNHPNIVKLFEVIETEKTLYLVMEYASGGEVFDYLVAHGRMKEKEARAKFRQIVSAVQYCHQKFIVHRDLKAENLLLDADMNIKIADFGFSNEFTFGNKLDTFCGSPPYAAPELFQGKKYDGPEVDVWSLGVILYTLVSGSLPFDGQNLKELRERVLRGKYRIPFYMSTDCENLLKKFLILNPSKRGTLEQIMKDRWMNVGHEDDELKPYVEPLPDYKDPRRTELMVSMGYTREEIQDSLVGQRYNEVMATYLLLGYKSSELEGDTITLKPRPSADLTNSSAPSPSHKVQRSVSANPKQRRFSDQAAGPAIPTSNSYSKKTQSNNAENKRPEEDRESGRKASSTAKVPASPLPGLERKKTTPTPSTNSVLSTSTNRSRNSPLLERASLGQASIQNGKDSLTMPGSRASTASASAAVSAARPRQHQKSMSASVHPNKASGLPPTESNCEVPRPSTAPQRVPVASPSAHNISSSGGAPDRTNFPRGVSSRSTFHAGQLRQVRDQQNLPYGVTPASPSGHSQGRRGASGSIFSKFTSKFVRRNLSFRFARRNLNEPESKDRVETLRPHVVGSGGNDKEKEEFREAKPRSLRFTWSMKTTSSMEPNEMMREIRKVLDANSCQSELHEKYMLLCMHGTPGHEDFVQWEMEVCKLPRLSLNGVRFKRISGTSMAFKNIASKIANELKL

Compound	inhibition [1]	inhibition [2]	inhibition [3]	inhibition [4]	inhibition [5]	inhibition [6]	inhibition [7]	inhibition [8]	inhibition [9]	inhibition [10]	inhibition [11]	inhibition [12]	inhibition [13]	inhibition [14]	inhibition [15]	inhibition [16]	inhibition [17]	inhibition [18]	inhibition [19]	inhibition [20]
COc1cc2ncn(-c3cc(O[C@@H](C)c4ccccc4Cl)c(C(N)=O)s3)c2cc1OC	5.29%	0.19%	1.28%	5.83%	8.24%	6.55%	6.6%	-0.02%	1.8%	-0.11%	0.91%	0.03%	4.24%	1.26%	1.22%	6.27%	18.1%	2.99%	12%	4.39%
Cc1ccc(NC(=O)c2ccnc(N3CCCC3)c2)cc1-c1ccc(C(=O)NCC2CC2)cc1	6.34%	-0.05%	-1.71%	6.43%	11%	5.9%	5.73%	0.89%	1.92%	-2.62%	-1.68%	-0.52%	1.15%	1.02%	1.69%	1.07%	8.28%	0.28%	8.6%	6.98%
Cc1cc(O)cc(C)c1/C=C/c1cncc(-c2nn[nH]n2)c1	3.29%	-0.17%	-1.14%	6.07%	4.92%	4.78%	2.82%	0.66%	1.59%	-3.3%	-2.91%	-1.97%	-0.67%	1.58%	1.02%	56.2%	94.7%	6.01%	53.7%	1.57%
CCCN1CCC=C(c2ccc(Nc3nc(Nc4ccccc4C(N)=O)c4cc[nH]c4n3)c(C)c2)C1	14.6%	-1.89%	-1.19%	-1.86%	48.2%	7.18%	16.4%	2.16%	7.46%	0.34%	4.08%	2.03%	12.5%	1.79%	5.7%	5.62%	9.29%	2.87%	8.52%	3.95%
COc1cc2ncn(-c3cc(OCc4ccccc4Cl)c(C(N)=O)s3)c2cc1OC	6.01%	-0.4%	-0.88%	3.72%	5.84%	-0.8%	1.21%	0.77%	2.71%	1.11%	4.79%	1.01%	8.63%	-0.46%	0.67%	-2.01%	28%	2.69%	26.6%	3.64%
CCc1cccc(NC(=O)Nc2ccc(Oc3ccc4nc(NC(=O)OC)[nH]c4c3)cc2)c1	-0.89%	1.41%	1.44%	-0.84%	2.94%	3.07%	3.57%	1.27%	0.49%	-0.87%	-0.24%	1.1%	3.52%	0.32%	0.96%	2.06%	2.27%	1.99%	0.48%	0.31%
NCc1ccc(-c2nc(-c3ccc(Cl)c(O)c3)c(-c3ccncc3)[nH]2)cc1	2.58%	0.34%	-0.1%	0.14%	3.18%	0.02%	-1.08%	1.18%	0.18%	-0.05%	1.13%	-1.17%	-0.73%	-0.17%	-1.34%	0.32%	3.96%	-0.81%	8.19%	-1.21%
